± gives the standard deviation of the averaged measurements.
Assays:
Assay in all cases: net action potential response of A-neuron (blank-subtracted) (spikes/s (Hz)); higher = stronger excitation
Conditions in all cases: 10 µg on filter paper; neuron: A neuron (large spike amplitude)
[1] = tested on: (+)-isopinocamphone A-neuron OSN class
In short: (§1)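 Single sensillum recordings used tungsten electrodes on one fixed antenna of live lab-reared adult Ips typographus under a humidified, charcoal-filtered airstream (1.8 L/min). Each compound, 10 μg in paraffin oil on filter paper in a pipette, was delivered as a 0.5 s pulse at 0.3 L/min. Spikes of the large-amplitude A-neuron or small-amplitude B-neuron were counted in AutoSpike, pre-stimulus count subtracted, converted to spikes/s, blank-subtracted and averaged across sensilla. Windows were 0.5 s; 1–4 sensilla.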

[2] = tested on: (5S,7S)-trans-conophthorin A-neuron OSN class
In short: as §1

[3] = tested on: myrcene A-neuron OSN class
In short: as §1

[4] = tested on: p-cymene A-neuron OSN class
In short: as §1

SMILES: O=Cc1ccccc1 [Benzaldehyde]
- net action potential response [1]: 21.3 ± 15
- net action potential response [2]: -4 ± 2
- net action potential response [3]: 4
- net action potential response [4]: 2 ± 2

SMILES: Cc1ccccc1 [Toluene]
- net action potential response [1]: 0.667 ± 3.1
- net action potential response [2]: 4 ± 2.3
- net action potential response [3]: 6
- net action potential response [4]: 2 ± 4

SMILES: C=CCc1ccc(OC)cc1 [Estragole]
- net action potential response [1]: -1.33 ± 1.1
- net action potential response [2]: -0.5 ± 6.6
- net action potential response [3]: -2
- net action potential response [4]: 9.33 ± 7
